Compound activity as filed in PubChem.
aSyn rescue – alpha-synuclein toxicity inhibition in yeast. AID 652106. Potency, µM (doses to about 46.1 µM), inactives show at the top dose growth rescue (activation), most hits filed as activators. Yeast expressing alpha-synuclein, growth rescue, BacTiter-Glo, 24 h. 370,000 tested, 0.14% active; further: potency means the concentration at half of the fitted maximal effect; % of control where 0% means no effect; nearly all actives have a fitted effect of over 65% in size
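Screening used galactose-induced yeast with toxic alpha-synuclein levels, exposed to compound for 24 hr at 30 deg C. Cell growth, read with BacTiter-Glo luminescence, gave the measured signal.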
FUS yeast rescue – suppressors of FUS proteinopathy in yeast; S. cerevisiae FUS-expressing, growth rescue, OD600, 24 h; Potency, µM (top dose mostly 76.6 µM), hits mostly activators; 390,000 tested, 0.24% active; AID 1347120;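 further: potency means the concentration at half of the fitted maximal effect; plate controls were DMSO vehicle for no effect and reference control for full effect; nearly all actives have a fitted effect of over 55% in size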
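Read-out: OD at 600 nm after 24hr at 30C, reporting rescue of FUS-induced yeast toxicity. Cells at OD 0.005 in galactose (2%) minimal medium; compounds tested in a dilution series; CP55940 titration from 92uM final as control.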
TDP-43 yeast inh – inhibitors of TDP-43 toxicity in yeast | TDP-43 expressing yeast growth rescue, BacTiter-Glo, 24 h | Potency, µM (doses to about 46.1 µM), for the others: top-dose growth rescue (activation), usual class: activators | 410,000 tested, 1.8% active | AID 652104; further: potency means the concentration at half of the fitted maximal effect; % of control where 0% means no effect; nearly all actives have a fitted effect of over 50% in size
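Yeast expressing TDP-43 (pregrown in raffinose, seeded at OD600=0.02 in galactose medium) exposed to compounds 24 hr at 30 deg C. Growth read by BacTiter-Glo luminescence; rescue of toxicity appears as increased signal.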
Abeta yeast res – A-beta toxicity reversal in yeast; yeast expressing A-beta42, growth rescue, OD600, 48 h; response scale: 0% DMSO, 100% iron-clioquinol control; Potency, µM (top dose mostly 46.1 µM), most hits filed as activators; 410,000 tested, 0.063% active; AID 1347071; further: potency means the concentration at half of the fitted maximal effect; nearly all actives have a fitted effect of over 55% in size
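Yeast A-beta toxicity model in growth medium with pinned compounds, 48 h at 30 C; growth read as absorbance at 600 nm. Normalized to FeCl3/clioquinol equimolar mix (positive) and DMSO (negative).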
MmCpn inh – M. maripaludis TRiC chaperonin inhibition; Potency, µM (doses to about 76.9 µM), for the others: at the highest dose activity, negative = inhibition, hits mostly inhibitors; 330,000 tested, 0.031% active; purified Mm-Cpn ATPase, ADP Transcreener TR-FRET; further: potency means the concentration at half of the fitted maximal effect; on the % scale 0 is the no-effect control and ±100 the full control effect; nearly all actives have a fitted effect of over 80% in size
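Reaction buffer contained 30 mM Tris pH 7.4, 100 mM KCl, 5 mM MgCl2 and 1 mM DTT. Mm-CPN (25 nM final) hydrolysed 10 uM ATP over 30 min at 37°C; ADP was read by HTRF.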
CCT chaperon mod – changes cytosolic chaperonin activity; purified chaperonin ATPase assay, HTRF ADP detection, 30 min; 360,000 tested, 0.3% active; AID 651819; activity change, % (test concentration not listed), hits read low; in the data active means activity change below about -30%; further: on the % scale 0 is the no-effect control and ±100 the full control effect
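TRiC (40 or 20 nM final, by batch activity) in 30 mM Tris pH 7.4, 100 mM KCl, 5 mM MgCl2, 1 mM DTT was treated with compound at 76 uM single dose, then 10 uM ATP, 30 min at 37 °C. ADP was read by HTRF Transcreener.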
* marks the source's active call; other numbers are inactive results; i = inactive; ? = inconclusive; . = no result shown; [ ] = remark or other dose. This is a sample that favours compounds with a hit; in the whole collection about 2.3% have one here. Unless noted, the call rests on the fitted dose curve; in most records, active means well fitted curve in the direction sought with a large enough effect; inconclusive means small, poorly fitted or top-dose-only effect, or another doubt; inactive means no such curve, though single readings can be large; an effect the other way counts as inactive or inconclusive.

SMILES	aSyn rescue	FUS yeast rescue	TDP-43 yeast inh	Abeta yeast res	MmCpn inh	CCT chaperon mod
Cc1cc(C)cc(OCC(=O)NNC(=O)c2ccccn2)c1	?	i	20µM*	?	2%	2
CC1CCC2(CC1)CCN(CCCOC(=O)Nc1cccc(F)c1)C2=O (stereo not given)	.	i	.	.	.	.
CC(=O)Oc1c(Cl)c(N2CCOCC2)c(OC(C)=O)c2ccccc12	-1%	i	10µM*	i	-2%	-4
COc1ccc(C2C(C#N)=C(N)Oc3c2oc(CO)cc3=O)c(OC)c1OC (stereo not given)	1%	i	-8%	i	1%	-34*
COc1c([N+](=O)[O-])ccc(N)c1N	-8%	.	.	.	.	.
COc1ccc(-c2ccc(C(=O)NCc3ccco3)c3occc23)c(C)c1	0%	i	?	i	.	-2
CCCNC(=O)N1CCN(Cc2ccco2)CC1	-5%	i	-11%[0.397 µM]	i	0%	-63*
O=[N+]([O-])c1ccc(N2CCN(C(=S)NC3CCCCC3)CC2)cc1	3%	i	13µM*	?	-1%	1
CCCC[C@H](C(=O)N(C)c1cccc(OC)c1)[C@@H](O)c1ccc(Cl)cc1	.	i	.	.	.	.
Cc1ccc2nc(SCC(=O)N3CCC(Cc4ccccc4)CC3)nc(=O)n2c1	-2%	i	27%	i	-13%	0
C=CCn1c(Cc2cccs2)nnc1SCC(=O)Nc1cccc2ccccc12	.	i	.	.	.	.
CN(C)CCN(Cc1ccco1)C(=O)c1cc2c(s1)-c1ccccc1OC2	.	i	-8%	i	.	.
CCC1CN(C(=O)Nc2ccc(C(=O)O)cc2)c2cc(Cl)ccc2O1 (stereo not given)	.	i	13µM*	i	.	.
Cn1c(=O)c(-c2ccccc2)c(O)c2ccccc21	6%	i	20µM*	i	-6%	0
CC(C)C[C@H](NC(=O)OC(C)(C)C)c1nnc(SCC(=O)Nc2ccc(Br)cc2)o1	-1%	i	0.32µM*	i	-2%	2
COc1ccc(C2CC(=O)Oc3cc(OC)ccc32)cc1 (stereo not given)	3%	i	18%	i	-4%	1
CCN1C(=O)[C@@H]2[C@@H](c3ccc(-c4ccc(Cl)c(Cl)c4)cc3)N3CCC[C@@]3(C(=O)OC)[C@@H]2C1=O	2%	20µM*	14%	i	0%	-1
COc1ccccc1-c1nnc(-c2ccc(C)cc2)o1	-6%	i	-14%	i	.	-3
CCN1C(=O)CSC1=Nc1ccc(OC)cc1	7%	i	17%	i	-2%	-1
COC(=O)[C@H](C(C)C)N1Cc2nnn(Cc3ccccc3)c2C=CS1(=O)=O	.	i	.	.	.	.
C=C1C=C(C(F)F)n2ncc(C(=O)NCc3ccc(OC)cc3)c2N1	3%	.	.	.	.	.
COC(=O)c1ccc(NC(=S)N2CCN(C(=O)c3ccco3)CC2)cc1	5%	.	13%	i	-3%	-40*
Cc1cc(Nc2ccc(Cl)cc2)n(-c2ccccc2)n1	9%	i	10µM*	i	0%	-4
CCCCCOC(=O)Nc1ccc(S(=O)(=O)Nc2cccc([N+](=O)[O-])c2)cc1	0%	i	-12%	i	0%	-53*
COc1ccc(-n2c(SCC(=O)Nc3ccc(Oc4ccccc4)cc3)nnc2-c2ccc(C)cc2)cc1	.	i	.	.	.	.
SMILES	aSyn rescue	FUS yeast rescue	TDP-43 yeast inh	Abeta yeast res	MmCpn inh	CCT chaperon mod
CN(C)c1ccc(C(=O)OCC(=O)NC2CCCCCC2)cc1	-8%	i	22%	i	0%	-2
CC(C)[C@H]1COCCS(=O)(=O)N1Cc1cccc(Cl)c1	9%	i	35µM*	i	-4%	-1
O=C(c1noc2c1CCCCC2)N1CCN(c2cccc(Cl)c2)CC1	.	i	8.9µM*	i	.	.
C(=Nc1ccc(/C=C/c2ccnc3ccccc23)cc1)c1ccc2c(c1)OCO2	-4%	.	.	.	.	.
Cc1ccc(-c2cc(-c3ccc(F)cc3)nc(N)c2C#N)o1	7%	i	6%	i	-3%	-3
Brc1ccc(C2C=Cc3ccccc32)cc1 (stereo not given)	-12%	.	.	.	.	.
Cc1nc(S(=O)(=O)NC2CCCCC2)c(C#N)c(C)c1Cl	17%	i	?	i	-2%	-3
COc1cc(C(=S)N2CCOCC2)ccc1OC(=O)c1cc([N+](=O)[O-])cc([N+](=O)[O-])c1	0%	.	8%	i	1%	-5
COc1ccc(C2CC(=O)N(Cc3ccc(F)cc3)c3ccccc3S2)cc1 (stereo not given)	11%	i	16µM*	i	.	.
CC(=O)c1ccc(C(=O)N(Cc2cccnc2)c2nc3c(C)c(C)ccc3s2)cc1	.	?	22µM*	i	.	.
COC(=O)[C@]12C[C@H](CC(=O)NCc3cccc(C(F)(F)F)c3)C(=O)N(Cc3ccc4c(c3)OCO4)C1=C[C@H](C(C)C)O[C@@H]2C1CC1	.	8.9µM*	.	.	.	.
Cc1ccc(N2CCN(C(=O)c3c(C)oc4nc(C)nc(N5CCCC5)c34)CC2)c(C)c1	.	i	25µM*	i	.	.
Nc1ccccc1/C=C/c1ccnc2ccccc12	-14%	.	.	.	.	.
Cc1ccc(C)c(C(=O)COC(=O)c2n[nH]c3ccccc23)c1	?	i	20µM*	i	-1%	1
CC(Oc1ccccc1)C(=O)Nc1nc(-c2ccccn2)cs1 (stereo not given)	22µM*	i	?	?	1%	5
CCc1cc(=O)oc2c3c(cc(OCC(=O)NCc4ccco4)c12)OC(C)(C)CC3	-2%	i	35µM*	i	-4%	-3
COc1cc(/C=C/C2=NNC(=O)CC2)cc(OC)c1OC	8%	i	-8%	i	-6%	-2
O=C(Nc1ccc2c(c1)OCO2)NC1CCN(S(=O)(=O)c2ccc(F)cc2)CC1	.	i	.	.	.	.
COc1ccc(-c2nn(C)c3sc(C(=O)Nc4cc(OC)c(OC)c(OC)c4)cc23)cc1OC	.	?	14%	i	.	.
Cc1nc(S(=O)(=O)N2CCOCC2)c(C#N)c(C)c1Cl	4%	i	13µM*	i	0%	2
COC(=O)c1ccc2nc(-c3ccc(F)cc3)c(Cc3ccccc3OC)n2c1	-11%	i	22µM*	i	.	0
CCCCCCn1c(-c2cccs2)n[nH]c1=S	2%	i	-12%[0.397 µM]	6.3µM*	-9%	-1
